# Screening data (PubChem)
# Cycloheximide cs = counter-screen hit for Shiga toxin inhibitors, cycloheximide; max response, %; cell reporter, cycloheximide protein synthesis inhibition counterscreen; 12% of 300,000 active; in the data active means max response mostly above about 13%, no sharp cut-off; inactive means mostly below about 14%; further: read at 38.3 µM for the half of the compounds with a filed dose; 0% is about no effect
# LmPK inhibitor = LmPK (Leishmania mexicana) enzyme inhibition; Potency, µM (highest dose often 57.5 µM), inactives show at the highest dose activity change, negative = inhibition, hits mostly inhibitors; purified LmPK, Kinase-Glo ATP luminescence, 1 h; 0.37% of 290,000 active; further: potency means the concentration at half of the fitted maximal effect; on the % scale 0 is the no-effect control and ±100 the full control effect
#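 ATP generated from ADP (0.1 mM) and PEP (0.5 mM) by 0.1 nM LmPK over 1 h at room temperature (pH 7.2 imidazole buffer) was detected by coupled luciferase luminescence. Values were normalized to uninhibited and no-enzyme wells.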
# TbPYK inhibitor = inhibitors of Trypanosoma brucei pyruvate kinase; Q57TT1; TbPYK enzyme, Kinase-Glo Plus ATP luminescence, 45 min; Potency, µM (series often up to 76.8 µM), inactives show at the highest dose activity, negative = inhibition, hits mostly inhibitors; 0.12% of 410,000 active; AID 624173; further: potency means the concentration at half of the fitted maximal effect; on the % scale 0 is the no-effect control and ±100 the full control effect; nearly all actives have a fitted effect of over 50% in size
#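 Enzyme and substrate buffer are dispensed first and compound is pin-transferred. ADP at 130 uM final then starts the reaction, which runs 45 min at room temperature. Detection reagent is added for 10 min before luminescence is imaged.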
# Shiga toxin inh = Shiga toxin inhibition; inhibition, % at 38.7 µM; AID 2315; Vero cells, Shiga toxin protein synthesis inhibition reporter; 9.2% of 290,000 active; in the data active means inhibition mostly above about 28%, no sharp cut-off; inactive means mostly below about 43%; further: 0% is about no effect
# RE007 growth inh = less growth of the S. pombe RE007 Vpr strain; S. pombe RE007 Vpr strain, BacTiter-Glo ATP luminescence, 24 h; Potency, µM (highest dose often 92.2 µM), inactives show at the highest dose activity change, negative = less growth, hits mostly inhibitors; 0.21% of 360,000 active; active means well fitted falling curve with a large enough effect; inconclusive means small, poorly fitted or top-dose-only effect; inactive means no such curve, though single readings can be large or run the other way; further: potency means the concentration at half of the fitted maximal effect; on the % scale 0 is the no-effect control and ±100 the full control effect; nearly all actives have a fitted effect of over 50% in size
#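 Fission yeast strain RE007, carrying one chromosomally integrated HIV-1 vpr copy, was seeded at OD 0.01 in PMG+AL medium with 23 nL pinned compound. After 24 h at 30 °C and 99% humidity, viability was read by BacTiter-Glo luminescence.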
# FBPA Giardia inh = blocks Giardia fructose-bisphosphate aldolase activity; Potency, µM (top dose mostly 59.6 µM), for the others: at the highest dose activity, negative = inhibition, actives largely listed as inhibitors; AID 2451; purified Giardia FBPA; A8B2U2; 0.71% of 290,000 active; further: potency means the concentration at half of the fitted maximal effect; on the % scale 0 is the no-effect control and ±100 the full control effect; nearly all actives have a fitted effect of over 55% in size
# Target sequence (A8B2U2 whole entry, looked up): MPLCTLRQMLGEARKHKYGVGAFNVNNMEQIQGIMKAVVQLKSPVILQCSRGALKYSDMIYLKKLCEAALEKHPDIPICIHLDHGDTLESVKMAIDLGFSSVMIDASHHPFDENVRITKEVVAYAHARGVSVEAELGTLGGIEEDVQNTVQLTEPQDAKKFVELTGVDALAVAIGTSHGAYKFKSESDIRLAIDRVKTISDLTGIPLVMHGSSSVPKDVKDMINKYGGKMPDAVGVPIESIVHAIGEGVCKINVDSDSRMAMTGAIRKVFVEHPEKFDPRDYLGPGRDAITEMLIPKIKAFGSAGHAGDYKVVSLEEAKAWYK
#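 40 nM FBPA preincubated 10 min at RT with compound (up to 57.5 uM final), then substrate plus GAPDH/TPI/NAD/arsenate coupling and diaphorase/resazurin added. Fluorescence read after 20 min at RT, 525/598 nm.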
# Numbers without * were called inactive; u = inconclusive; x = no result shown; [ ] = dose if it differs, or a comment. Many of the other results were omitted from the sample, so hits are more common in it than they were. Unless noted, the call rests on the fitted dose curve; in most records, active means well fitted curve in the direction sought with a large enough effect; inconclusive means small, poorly fitted or top-dose-only effect, or another doubt; inactive means no such curve, though single readings can be large; an effect the other way counts as inactive or inconclusive.
SMILES,Cycloheximide cs,LmPK inhibitor,TbPYK inhibitor,Shiga toxin inh,RE007 growth inh,FBPA Giardia inh
O=C(O)c1cccc(CN2C(=O)SC(Nc3ccccc3)C2=O)c1 (centres undefined),17*,0%,-9%,17,18%,4%
Cc1ccc(CCNC(=O)CCCn2c(=O)c3ccccc3n(CC(=O)Nc3cc(Cl)ccc3C)c2=O)cc1,x,x,1%,x,x,x
Cc1cc(C)cc(NC(=O)c2cc(S(=O)(=O)NCc3ccco3)ccc2F)c1,15*,6%,-9%,46,2%,-6%
CN(c1ccccc1)S(=O)(=O)c1cccc(NC(=O)C2CC(=O)N(Cc3ccccc3)C2)c1 (centres undefined),-3,3%,3%,-4,11%,-3%
COc1ccc2c(c1)CC(NC(=O)Nc1ccc(NC(C)=O)cc1)CO2 (centres undefined),x,x,-7%,x,x,x
O=C(O)COn1c(-c2ccccc2)nc2ccc(Cl)cc21,22*,-8%,-1%,40,1%,-17%
Nc1nc(N)nc(-c2ccccc2)n1,0,1%,-2%,-10,1%,7%
Nc1nc2ccccc2nc1N,14*,-10%,3%,28*,-26%,0%
O=C(CC1CCS(=O)(=O)C1)NC1CCCCC1 (centres undefined),-2,0%,3%,-6,7%,3%
Clc1c2c(nc3ccccc13)CCC2,-2,0%,7%,-6,4%,1%
CCOC(OCC)P(=O)(O)CCCNCc1ccc(Cl)c(Cl)c1,x,x,x,x,x,8%
CCN(CC)C(=O)COc1ccc2oc(-c3ccco3)cc(=O)c2c1,19*,1%,-4%,31,16%,0%
O=C1CC(c2ccco2)=Nc2ccccc2N1,11*,-6%,-19%,4,8%,-6%
Cc1ccc(/C=C/S(=O)(=O)NCCC(=O)NCc2ccc(F)cc2)cc1,x,x,0%,x,-3%,x
COc1cc(C(C)=O)ccc1Oc1ncnc2c1cnn2-c1ccc(F)cc1,54*,1%,2%,106*,1%,2%
COc1c(/C=N/Nc2ccc(C(=O)O)cc2)c(CCN(C)C(C)=O)cc2c1OCO2,25*,-6%,-4%,70*,7%,-1%
Cc1cccc2sc(N(CCCN(C)C)C(=O)c3nc4ccccc4s3)nc12,-2,0%,2%,6,-3%,-4%
CC(C)OC(=O)CSc1nnc2c3ccccc3n(C)c2n1,-2,-1%,-6%,-2,2%,-3%
c1cncc(CNc2ccc3c(c2)OCO3)c1,14,-12%,u,21,-18%,u
CCc1ccc(NC(=O)c2cc(-c3ccc(OC)cc3)on2)cc1,64*,0%,-3%,41*,7%,5%
O=C(Nc1ccccc1)N1CCCC2(CCN(C(=O)c3csnn3)CC2)C1,x,x,0%,x,x,7%
COC(=O)c1cccc(NC(=O)Nc2ccc(Cl)cc2)c1,28*,-9%,0%,48*,9%,2%
Cc1cc(C(=O)Nc2ccc3c(c2)OCO3)no1,8,-6%,-8%,10,-16%,x
Cc1cc(C)c2c(=O)cc(C(=O)Nc3ccc(C)c(Cl)c3)oc2c1,x,x,3%,x,x,x
Cc1ccnc(NC(=O)Nc2cccc(F)c2)c1,41*,u,x,73*,9%[3.69 µM],4%
CC(C)(C)NC(=O)CSc1nc(-c2ccccc2)c(-c2ccccc2)[nH]1,-2,2%,0%,-29,2%,-6%
CC1CCc2c(sc3ncn(Cc4ccc(C(=O)O)cc4)c(=O)c23)C1 (centres undefined),0,3%,1%,16,-13%,30%
N/C(Cc1cccs1)=N\OC(=O)COc1ccc(Br)cc1Cl,33*,0%,-2%,140*,2%,8%
CC(Oc1ccc(Cl)cc1Cl)c1nc(-c2ccc(NC(=O)c3ccccn3)cc2)no1 (centres undefined),28*,-20%,3%,71*,-10%,0%
COc1ccc(OCc2cc(C(=O)N3CCCN(C(C)=O)CC3)no2)c(Cl)c1,32*,8%,0%,43*,-1%,x
